HMGR II inh = E. faecalis class II HMG-CoA reductase inhibition; purified E. faecalis HMGR, NADPH absorbance 340 nm kinetic; inhibition, % at 10 µM; 0.41% of 190,000 active; AID 1066;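 active = inhibition above a set limit, the median over all tested compounds plus 3 SD, cut at about 9.5% in these data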;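 note: enzyme runs in reverse so mevalonate oxidation gives rising NADPH absorbance; 0% = complete reaction with DMSO and 100% = background rate lacking mevalonate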
Furin inh = human furin inhibition; 0.061% of 220,000 active; purified furin, fluorogenic substrate cleavage; P09958; inhibition, % at 20 µM or 30 µM; in the data active = inhibition above about 25%
Target sequence (P09958 108-714 limits assumed): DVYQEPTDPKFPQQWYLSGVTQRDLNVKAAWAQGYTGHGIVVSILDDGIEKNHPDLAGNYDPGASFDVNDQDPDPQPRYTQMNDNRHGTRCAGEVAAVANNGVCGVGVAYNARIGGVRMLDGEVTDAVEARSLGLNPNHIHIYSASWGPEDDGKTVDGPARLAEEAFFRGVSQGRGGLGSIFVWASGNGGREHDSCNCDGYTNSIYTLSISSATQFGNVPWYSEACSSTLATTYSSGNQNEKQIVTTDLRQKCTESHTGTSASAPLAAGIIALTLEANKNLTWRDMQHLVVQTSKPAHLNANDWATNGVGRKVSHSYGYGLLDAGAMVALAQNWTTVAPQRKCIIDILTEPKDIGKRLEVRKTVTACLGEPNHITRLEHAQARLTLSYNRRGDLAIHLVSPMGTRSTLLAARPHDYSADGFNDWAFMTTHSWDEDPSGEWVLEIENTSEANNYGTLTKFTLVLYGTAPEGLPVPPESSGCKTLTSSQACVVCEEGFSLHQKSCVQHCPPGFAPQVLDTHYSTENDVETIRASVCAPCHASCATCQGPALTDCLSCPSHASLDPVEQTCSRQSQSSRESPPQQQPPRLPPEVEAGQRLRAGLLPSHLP
EP2 mod = modulates human prostaglandin E2 receptor EP2 signaling | EP2-expressing cells, cAMP HTRF FRET, PGE2 co-stimulation | induction, % at 25 µM | 0.83% of 260,000 active | AID 940;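 active = compounds whose cAMP rise, as percent of the full-agonist control response, exceeds 60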;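 note: rat C6 glioma line stably carrying human EP2 under a CMV promoter; the protocol text gives 20 µM as final concentration; 100% = response of wells given 1 µM PGE2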
PGE2 EP2 inh = blocks the human prostaglandin E2 receptor EP2 | P43116 | C6 glioma cells expressing human EP2, cAMP TR-FRET; cells stimulated with saturating PGE2 | inhibition, % at 25 µM | 0.52% of 260,000 active | AID 1422;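 active = percent inhibition above 40 after rounding to a whole number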;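 note: rat C6 glioma host cells with rolipram phosphodiesterase inhibitor present; the protocol text gives 20 µM as final concentration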
Calpain2 inh = calpain II (pig) inhibition; AID 1236; 0.37% of 220,000 active; inhibition, % at 16 µM; purified calpain II, fluorogenic peptide substrate, 30 min;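 active = inhibition above about 50%, limit read from the data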
EP2 cAMP induct = human EP2 receptor cAMP induction, negative in counter-screens; AID 1080; shares compounds with EP2 mod; C6 glioma EP2 cells, cAMP HTRF induction; plus low (about EC15) PGE2 agonist; calls only at 20 µM (by protocol); 47% of 1,300 active;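 active = cAMP induction above 50% in the main assay while under 30% in all four parallel counter assays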;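 note: rat C6 glioma cells stably expressing human EP2 receptor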
Numbers without * were called inactive; i = inactive; . = no result given; + = active, no number; ! = not confirmed by another sample. In the library only some 1.9% were active in any assay of this set; here they are far more common.

SMILES	HMGR II inh	Furin inh	EP2 mod	PGE2 EP2 inh	Calpain2 inh	EP2 cAMP induct
O=C(COC(=O)c1ccccc1Nc1ccccc1)c1ccccc1	-5	-10	23	6	27	.
CCOC(=O)c1c(-c2ccccc2)oc2ccc(OC)cc12	2	-19	69*	21	-151	+
O=C(O)CC(c1ccccc1)c1ccccc1	-1	-3	12	6	-20	.
CC(=O)Nc1ccc(-n2nnnc2SCC(=O)Nc2ccc(F)cc2)cc1	.	.	-38	6	.	.
COc1cc2c(cc1OC)CN(C(=O)CSc1nc3c(cc1C#N)CCCCC3)CC2	.	.	16	8	.	.
O=C(Oc1ccc(-c2nccc(-c3ccccn3)n2)cc1)c1cccc(C(F)(F)F)c1	5	-14	67*	14	-10	i
O=C(Nc1ccc(N2CCCCC2)c(Cl)c1)c1ccc2c(c1)OCCO2	-4	-10	-111	7	-30	.
CC1=NN(C(=O)c2ccccc2Cl)C(O)(C2CCCCC2)C1 (stereo not drawn)	.	.	57	12	.	.
C/C=C(\C)c1nnc(NC(=O)OCC)s1	-7	-1	90*	11	6	i
CN(C)Cc1c(-c2ccc(Cl)cc2)nc2ccccn12	-6	-20	-18	11	24	.
COc1cc2nc(N(C)CCCNC(=O)C3CCCO3)nc(N)c2cc1OC (stereo not drawn)	-1	.	-10	15	-189	.
CCOC(=O)c1nnn(-c2nonc2N)c1CN1CCCCCC1	-5	-14	-6	3	-17	.
CC(C)Sc1nc2c(c(=O)[nH]c(=O)n2C)n1CCCc1ccccc1	.	.	71*	9	.	.
CCOC(=O)c1cnc(SCC(=O)Nc2cccc(C)c2)nc1N	.	.	-76	9	.	.
COc1ccc(NC(=O)c2ccc(N(C)S(C)(=O)=O)cc2)cc1OC	0	-9	-41	7	-16	.
Cc1noc(NS(=O)(=O)c2ccc(NC(=O)CCN3C(=O)c4ccccc4C3=O)cc2)c1C	-1	-13	3	4	25	.
Cc1ccc2cc(CN(CCN3CCOCC3)C(=S)NC3CCCCC3)c(=O)[nH]c2c1	.	.	-2	14	.	.
CSc1nc(Sc2ccccc2)c2ccccc2n1	-2	-19	79*	14	-18	i
O=C(Nc1cccc2cccnc12)c1ccc(Br)o1	-3	-7	69*	7	-13	i
CCc1nc(N2CCCCC2C)c2oc3ccccc3c2n1 (stereo not drawn)	-5	-13	48	3	6	.
CCC(=O)Nc1ccc(NC(=O)CSc2nc(-c3ccccc3)nc3ccc(F)cc23)cc1C	.	.	-24	10	.	.
COc1ccc2cc3c(N)nn(C(=O)C4CCC(C(C)(C)C)CC4)c3nc2c1 (stereo not drawn)	6	-9	69*	13	-62	i
COc1ccc(C(=O)Nc2ccccc2N2CCCCC2)cc1[N+](=O)[O-]	-4	-14	52	5	18	+
O=C(CN1CCC(c2ccc3c(c2)OCO3)CC1)Nc1ccccc1Cl	.	.	-90	.	.	.
c1ccc(-c2nnsc2-c2nc3ccccc3[nH]2)cc1	12*	-23	-43	6	-172	.
SMILES	HMGR II inh	Furin inh	EP2 mod	PGE2 EP2 inh	Calpain2 inh	EP2 cAMP induct
O=C(COc1ccccc1)Nc1cc(C(F)(F)F)ccc1N1CCCC1	2	-23	79*	19	-11	i
NC(=O)Cn1nnc(-c2ccc(C(F)(F)F)cc2)n1	-10	26*	-1	5	-7	.
Cc1cccc(-c2n[nH]c(=S)n2C)c1	-5	-18	-26	3	31	.
Cn1c(=O)[nH]c(=O)c2c1nc(N(CCO)CCO)n2Cc1ccccc1	.	.	-9	9	.	.
Cc1ccc(-c2noc(CCCN3C(=O)c4ccccc4C3=O)n2)cc1	-1	-5	15	5	16	.
COC(=O)CSc1nc(C2CC2)cc(C(F)(F)F)c1C#N	-5	-7	41	8	-39	.
Cc1cccc(N2CCN(C(=O)Cn3sc4nc(C)cc(C)c4c3=O)CC2C)c1 (stereo not drawn)	-9	-22	-10	121*	-48	.
O=c1cc(N2CCCCC2)c(-c2ccccc2)nn1Cc1cccc(Cl)c1	0	-10	81*	7	-6	+
O=C(c1ccccc1O)N1N=C(c2ccccc2)CC1(O)C(F)(F)F (stereo not drawn)	-9	-10	78*	2	45	i
c1ccc(-c2noc(-c3ccccc3-c3ccccc3)n2)cc1	-6	-18	51	9	-21	+
Cc1cc(-c2cncnc2C2CCCN(C(=O)c3ccc4c(c3)OCCO4)C2)on1 (stereo not drawn)	.	.	-13	.	.	.
O=C(NC(NC(=S)Nc1cc(Cl)ccc1Cl)C(Cl)(Cl)Cl)c1ccco1 (stereo not drawn)	-4	-26	-16	6	26	.
O=C(NCc1ccncc1)C12CC3CC(CC(C3)C1)C2	0	-11	-5	2	33	.
O=C1CCCc2ccccc2N1Cc1c(Cl)cccc1Cl	-4	-15	72*	9	23	+
CN1CCCN(C(=O)c2cc(=O)[nH]c3ccccc23)c2nc3ccccc3nc21	-6	-33	15	12	5	.
CC(=O)N(c1cccc(Br)c1)C1C=CS(=O)(=O)C1 (stereo not drawn)	-1	-26	69*	14	-7	i
CCOC(=O)C1CCCN(Cc2ccccc2F)C1 (stereo not drawn)	-9	-19	17	2	-17	.
O=C(OCc1ccc(Cl)cc1)c1ccccc1C(=O)c1ccccc1	5	1	70*	3	15	+
CCOc1ccc2[nH]c(=O)c(CN(Cc3cccs3)C(CC)c3nnnn3C(C)(C)CC)cc2c1 (stereo not drawn)	-3	-11	56	6	-46	.
O=C(COc1ccccc1)NC(=S)Nc1ccc2c3c(cccc13)CC2	-1	-15	55	20	38	.
Cc1cc2cc3c(cc2nc1SCC(=O)OC(C)C)OCO3	-3	-19	68*	.	16	+
Cc1cc(-c2cncnc2C2CCCN(C(=O)N3CCOCC3)C2)on1 (stereo not drawn)	.	.	-28	.	.	.
c1ccc(N2CCN(Cc3ccnc4ccccc34)CC2)cc1	1	-24	-22	2	-4	.
Cc1ccc(C(=O)NCCc2ccncc2)cc1	12*	-4	26	2	-11	.
O=c1c2cn[nH]c2nc(SCc2ccccc2F)n1-c1ccc(Br)cc1	-1	-7	83*	13	-32	+
Clc1ccc(COn2c(-c3ccccc3)nc3ccccc32)cc1	-2	-14	67*	3	-3	i
O=C1CCCc2ccccc2N1Cc1ccccc1	4	-23	25	4	15	.

From PubChem
